# An excerpt weighted towards active compounds, which were near 3.5% of everything screened.
# MITF primary = inhibitors of human MITF | O75030 | AlphaScreen MITF homodimerization, bead proximity signal | inhibition, % at 2.6 µM | 0.91% of 650,000 active; in the data active = inhibition above about 50%;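 also: 0% = vehicle wells with protein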
# Target sequence (O75030 whole entry, looked up): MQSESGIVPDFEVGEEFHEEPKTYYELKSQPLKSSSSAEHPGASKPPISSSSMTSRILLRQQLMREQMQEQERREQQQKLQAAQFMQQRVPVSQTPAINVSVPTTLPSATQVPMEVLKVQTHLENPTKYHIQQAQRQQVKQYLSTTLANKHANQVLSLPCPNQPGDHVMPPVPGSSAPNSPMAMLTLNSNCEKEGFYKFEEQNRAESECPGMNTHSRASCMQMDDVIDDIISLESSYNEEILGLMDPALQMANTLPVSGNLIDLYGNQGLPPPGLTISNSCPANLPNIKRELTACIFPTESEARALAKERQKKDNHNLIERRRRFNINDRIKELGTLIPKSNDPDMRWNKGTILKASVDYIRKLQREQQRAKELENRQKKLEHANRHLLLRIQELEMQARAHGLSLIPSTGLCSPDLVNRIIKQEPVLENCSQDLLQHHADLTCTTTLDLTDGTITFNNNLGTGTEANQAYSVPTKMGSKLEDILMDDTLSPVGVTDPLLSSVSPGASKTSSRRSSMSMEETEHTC
# GPR151 activ = activators of human GPR151; PathHunter beta-arrestin GPR151 cells, luminescence; activation, % at 11.2 µM; AID 1508602; Q8TDV0; 1% of 650,000 active; in the data active = activation above about 4.9%;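 also: 0% = median of compound wells and 100% = cells with positive control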
# TEAD-YAP block = TEAD-YAP interaction inhibition; HEK-TIYL cells, TEAD-Gal4/YAP UAS-luciferase luminescence; 1.4% of 640,000 active; inhibition, % at 9.12 µM; in the data active = inhibition above about 32%;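 also: 0% = median of test compound wells and 100% = reference inhibitor wells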
# FBW7 activator = human FBW7 E3 ligase activation, primary screen; Q969H0; AlphaScreen FBW7–phospho-cyclin E peptide binding, activator screen; normalized activity (activation), % at 26.1 µM; 0.13% of 650,000 active; in the data active = normalized activity above about 1.9%;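 also: purified mutant Fbw7 with reduced substrate affinity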
# MITF confirm = confirmation of human MITF inhibitors | AlphaScreen MITF homodimerization, biotin/His-MITF beads | 16% of 4,700 active | AID 1259372 | shares compounds with MITF primary | inhibition, % at 2.6 µM;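 active = inhibition above a cutoff derived from the DMSO control wells, cut at about 28% in these data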;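 also: 0% = MITF dimer wells with DMSO only; inhibitors lower the bead chemiluminescence by keeping MITF from dimerizing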
# AlphaScreen intf2 = AlphaScreen optical interference, counter-screen; shares compounds with MITF primary; LysRS AlphaScreen counterscreen, signal interference, triplicate; inhibition, % at 2.6 µM; 7.6% of 4,700 active;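 active = inhibition above a cutoff derived from the DMSO control wells, cut at about 30% in these data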
# GPR151 confirm = confirmation of human GPR151 activators; shares compounds with GPR151 activ; GPR151 PathHunter beta-arrestin cells, luminescence, 90 min; % of EA-reagent control over plate median; activation, % at 11.2 µM; 6,700 tested, under 10 active; AID 1508609;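 active = mean percent activation across replicates above the confirmation screen cutoff of 4.91%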
# GPR119 counter = GPR119 activation, counter-screen for GPR151 activators; shares compounds with GPR151 activ; GPR119 PathHunter beta-arrestin cells, luminescence, 90 min; 0 = compound-well median, 100 = enzyme-acceptor control; activation, % at 11.2 µM; 0.3% of 6,700 active; AID 1508611;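 active = mean percent activation in the counterscreen above 29.09%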;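 also: counterscreen on off-target GPR119 to flag nonselective hits from the GPR151 activator screen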
# The depositor's hits bear a star; . = no result shown; ! = not confirmed by another sample.
SMILES,MITF primary,GPR151 activ,TEAD-YAP block,FBW7 activator,GPR151 confirm,GPR119 counter,others
CCN(CC)c1ccc(/C=C\[N+](=O)[O-])c(C)c1,-10,6.7*,7,0,1,18,
CCN1CCN(Cc2cccc(F)c2)CC1,-1,-2,6,0,.,.,
COc1ccc(CCN(C)Cc2cc(OC)c(OC)cc2[N+](=O)[O-])cc1OC,-14,8.4*,13,0,0,1,
Fc1ccccc1CN1CCN(Cc2ccccc2Cl)CC1,65*,1,7,0,.,.,MITF confirm=5;AlphaScreen intf2=18
Cc1[nH]c2ccc(Cl)cc2c1CCN,2,0,8,0,.,.,
CCc1c(C)nc(N)nc1N1N=C1SCC(N)=O,14,9.5*,-5,1,-1,-8,
O=[N+]([O-])c1cccc(CN2CCN(c3ccccc3)CC2)c1,36,0,4,0,.,.,
Cc1cc(C)nc(Nc2nc(CC(=O)N3CCN(C4CCCCC4)CC3)cs2)n1,15,2,11,0,.,.,
C=CCN(CC#CCOc1ccccc1OC)CC=C,60*,11*,-11,0,0,-4,MITF confirm=7;AlphaScreen intf2=12
CCN1CCN(Cc2cccc(Br)c2)CC1,16,1,5,0,.,.,
C=CCN1C(=O)/C(=C\c2cc(Cl)c(O)c(OC)c2)C(=O)NC1=S,-8,1,-2,0,.,.,
CN1CCN(Cc2cccc3ccccc23)CC1,39,0,12,0,.,.,
COc1cc(C=C(C#N)C#N)cc(O)c1O,8,-1,1,0,.,.,
CCOC(=O)CCCn1c(C(=O)OCC)c(C=O)c2ccccc21,-11,6.3*,0,0,0,13,
COc1ccc(C(=O)O)cc1OC,-17,5.7*,-8,0,0,6,
O=C(COc1ccc(Br)cc1)N1CCN(CC2CC=CCC2)CC1 (stereo not drawn),16,9.7*,-1,1,0,-7,
O=C(COc1ccc(Br)cc1)N1CCN(Cc2ccccc2)CC1,39,0,3,0,.,.,
CC(=O)N1CC(=O)Nc2ccc(Br)cc2C1c1ccccc1 (stereo not drawn),3,1,-3,0,.,.,
COc1cccc(N2CCN(Cc3ccc(F)c(F)c3)CC2)c1,14,-1,6,0,.,.,
CC[C@@H]1C(=O)OC[C@@H]1Cc1cncn1C,-7,9.6*!,2,0,0,-6,
CN1C(=O)N(C)C(=O)C(CCc2ccncc2)(Cc2cccs2)C1=O,-2,1,4,0,.,.,
COc1cccc(CN2CCN(Cc3cccc(C)c3)CC2)c1,74*,0,-5,0,.,.,MITF confirm=3;AlphaScreen intf2=1
COc1ccccc1CN1CCN(Cc2ccc(C)cc2)CC1,76*,0,8,0,.,.,MITF confirm=3;AlphaScreen intf2=8
COc1ccc(CCNCc2cc(OC)c(OC)cc2OC)cc1,61*,-1,7,0,.,.,MITF confirm=-4;AlphaScreen intf2=-3
COc1ccccc1N1CCN(Cc2ccc(F)cc2)CC1,9,0,-3,0,.,.,
SMILES,MITF primary,GPR151 activ,TEAD-YAP block,FBW7 activator,GPR151 confirm,GPR119 counter,others
CC(Cc1cccc(C(F)(F)F)c1)NCCCc1ccccc1 (stereo not drawn),-9,9.1*,.,0,0,-5,
Fc1ccc(CNCCc2c[nH]c3ccccc23)cc1,19,0,11,0,.,.,
O=C(Nc1ccc(Cl)cc1C(=O)c1ccccc1Cl)c1ccc(S(=O)(=O)N2CCCC2)cc1,17,-1,7,0,.,.,
CN(C)Cc1ccc(OC(=O)N(C)C)c([N+](=O)[O-])c1,-3,2,-6,0,.,.,
C=CCN1C(=O)/C(=C\c2ccc(N3CCOCC3)cc2C)C(=O)NC1=S,-3,-2,2,0,.,.,
CCN(CC)C(=O)c1ccc(NC(=O)c2ccccc2C)cc1,18,-6,3,1,.,.,
CSc1ccc(/C=C/c2nc3ccccc3c(=O)n2-c2ccc(Cl)cc2)cc1,-7,0,-13,0,.,.,
O=P(Nc1cccnc1)(Oc1ccccc1F)Oc1ccccc1F,10,1,-1,0,.,.,
CCCN1CCC[C@@H]2Cc3[nH]ncc3C[C@H]21,-1,7.8*!,-1,0,1,-7,
Cc1nc2ccc(I)cc2c(=O)n1-c1cccc([N+](=O)[O-])c1,-1,1,3,0,.,.,
CCc1ccc(CN2CCN(Cc3ccccc3F)CC2)cc1,71*,0,-5,0,.,.,MITF confirm=-3;AlphaScreen intf2=0
CCCCCCCCCCCCCCCC[n+]1ccccc1,-7,5.0*,60*,0,2,13,
COc1ccc(OCC(=O)N2CCN(Cc3cccc(OC)c3)CC2)cc1,43,3,11,0,.,.,
COc1ccc(OC)c(CNCCc2c[nH]c3ccccc23)c1,65*,-1,-1,0,.,.,
CC12C=CC(=O)C=C1CCC1C2CCC2(C)C(=O)CCC12 (stereo not drawn),7,5.1*,-16,0,0,-6,
COc1cc(OC)cc(C(=O)NC(=S)N2CC3CC(C2)c2cccc(=O)n2C3)c1 (stereo not drawn),-3,7.5*,1,0,-1,2,
COc1cc(Br)c(CN2CCN(C)CC2)cc1OC,10,-1,3,0,.,.,
CC(=O)C(C)Oc1cc(C)cc2oc(=O)c3c(c12)CCCC3 (stereo not drawn),5,22*,15,0,0,0,
CC1C=CC2([N+](=O)[O-])CN(C)CC1([N+](=O)[O-])C2C (stereo not drawn),-8,0,-13,0,.,.,
Cc1ccc(CN2CCN(Cc3ccc4c(c3)OCO4)CC2)cc1,46,-1,1,0,.,.,
CN1C2CCC1CC(OC(=O)CNCc1cccs1)C2 (stereo not drawn),52*,7.3*,0,0,0,5,MITF confirm=7;AlphaScreen intf2=14
N#Cc1ccc(NC(=O)CSc2n[nH]c(-c3cccs3)n2)cc1Cl,-2,11*,-3,0,0,13,
CN1CCN(Cc2c(O)ccc3ccccc23)CC1,-12,1,-3,0,.,.,
CN(C)C(=O)Oc1ccc2cc(Br)ccc2c1,-14,-1,-37,0,.,.,
COc1ccccc1OCC(=O)N1CCN(Cc2nc3ccccc3[nH]2)CC1,75*,3,-13,-1,.,.,MITF confirm=8;AlphaScreen intf2=22
CCCc1noc(CN2CCCC(C(=O)c3cccs3)C2)n1 (stereo not drawn),-3,-1,-5,0,.,.,
Cc1ccc(/C=C2/C(=O)NC(=O)N(C)C2=O)cc1,-1,0,-6,0,.,.,
OC1/C(=C/c2cccc(OCc3ccccc3)c2)N2CCC1CC2 (stereo not drawn),5,5.9*,-37,0,0,4,

# Compound activity from PubChem.
